# High-throughput results: PubChem BioAssay, The Scripps Research Institute Molecular Screening Center
# A selection: hits, their analogues and other compounds. The true share with any hit is near 4.1%.
# hgDAF-12 ag: hgDAF-12 agonism, primary luciferase screen. HEK293 GAL4-hgDAF12 UAS-luciferase reporter, agonist luminescence; normalized to butyrate control. AID 687014. activation, % at 6.8 µM. 370,000 compounds, 1.8% hits;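 active = activation above a cutoff set at the mean of all screened compounds plus 3 SD, cut at about 10% in these data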;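 note: 0% = DMSO wells and 100% = sodium butyrate wells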
# hcDAF12 agonist: H. contortus DAF-12 activation, primary screen. activation, % at 6.8 µM. HEK293 hcDAF-12 lit1-tk-luc reporter, luminescence; 0% DMSO, 100% Δ7-dafachronic acid. 370,000 compounds, 1.4% hits. AID 652067;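 active = activation above the mean of all tested compounds plus 3 SD, cut at about 5.5% in these data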;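 note: 100% = response to 3 µM Δ7-dafachronic acid high control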
# ssDAF12 agonist: activators of S. stercoralis DAF-12 nuclear receptor | HEK293 ssDAF-12/GRIP1 lit1-tk-luc reporter, luminescence; % of 3 µM dafachronic acid response | 370,000 compounds, 1% hits | AID 652126 | activation, % at 6.8 µM;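 active = activation above the mean over all tested compounds plus 3 SD, cut at about 0.9% in these data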;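 note: 0% = DMSO-only wells and 100% = 3 µM delta7-dafachronic acid wells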
# DAX1 inh-1: NR0B1 (DAX1) inhibition. HEK293 Gal4-DAX1 luciferase reporter, luminescence. P51843. inhibition, % at 6.75 µM. 340,000 compounds, 0.99% hits;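 active = inhibition above the mean over all tested compounds plus 3 SD, cut at about 4.2% in these data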;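 note: 0% = DAX1-transfected cells with DMSO and 100% = empty-vector control cells with DMSO; inhibition shows as a rise in luminescence from relieved DAX1 repression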
# Target sequence (P51843 207-470 limits assumed): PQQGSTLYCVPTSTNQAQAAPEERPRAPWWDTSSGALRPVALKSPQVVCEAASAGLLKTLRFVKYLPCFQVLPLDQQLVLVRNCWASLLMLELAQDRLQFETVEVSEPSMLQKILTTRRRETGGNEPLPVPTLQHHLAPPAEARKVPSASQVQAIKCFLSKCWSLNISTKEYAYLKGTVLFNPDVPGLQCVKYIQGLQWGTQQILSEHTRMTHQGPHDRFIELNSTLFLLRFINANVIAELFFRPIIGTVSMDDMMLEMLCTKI
# DAX1 inh-2: DAX1 (NR0B1) inhibition, primary screen | HEK293T StAR-luciferase reporter, SF-1/DAX-1 repression relief | inhibition, % at 6.8 µM | 370,000 compounds, 1.1% hits | AID 652010;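 active = inhibition above the mean over all tested compounds plus 3 SD, cut at about 3.6% in these data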;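 note: 0% = DAX-1 cells with DMSO and 100% = cells lacking DAX-1 with DMSO; higher inhibition means more luminescence from relief of DAX-1 repression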
# LXR ag: activates human LXR-beta, counter-screen for hcDAF-12 agonists | AID 743027 | shares compounds with hcDAF12 agonist | activation, % at 6.8 µM | HEK293 Gal4-LXR tk-luc reporter, luminescence, 24 h; normalized: DMSO 0%, positive control 100% | 3,400 tested, under 10 active;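 active = mean percent activation of the reporter above a cutoff set as the average over tested compounds plus their standard deviation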
# Target sequence (P55055 whole entry, looked up, the tested form may be a part): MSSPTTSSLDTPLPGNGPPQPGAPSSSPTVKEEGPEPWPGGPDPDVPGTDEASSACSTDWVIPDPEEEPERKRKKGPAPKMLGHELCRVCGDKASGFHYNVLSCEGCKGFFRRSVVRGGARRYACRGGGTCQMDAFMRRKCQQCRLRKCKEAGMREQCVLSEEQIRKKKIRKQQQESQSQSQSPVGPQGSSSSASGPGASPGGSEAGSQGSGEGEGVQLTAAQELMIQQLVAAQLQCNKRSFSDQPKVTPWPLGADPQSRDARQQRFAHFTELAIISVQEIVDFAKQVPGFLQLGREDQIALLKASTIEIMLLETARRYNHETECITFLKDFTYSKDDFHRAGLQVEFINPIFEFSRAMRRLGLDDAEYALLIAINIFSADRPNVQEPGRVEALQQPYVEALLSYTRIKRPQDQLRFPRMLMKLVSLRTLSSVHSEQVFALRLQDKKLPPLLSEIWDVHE
# hcDAF12 conf: confirmation of H. contortus DAF-12 agonists; HEK293 hcDAF-12 lit1-tk-luc reporter, luminescence; % of Δ7-dafachronic acid response; 3,400 compounds, 61% hits; activation, % at 6.8 µM; shares compounds with hcDAF12 agonist;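 active = mean activation across triplicate tests above the threshold derived from the earlier primary screen, cut at about 5.5% in these data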;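 note: 0% = DMSO only wells and 100% = 3 µM Δ7-dafachronic acid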
# hgDAF12 ag: confirmation of H. glycines DAF-12 agonists; activation, % at 6.8 µM; HEK293 GAL4-hgDAF12 luciferase reporter, agonist mode; percent of butyrate response; shares compounds with hgDAF-12 ag; 3,300 compounds, 80% hits;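 active = mean activation over triplicate wells above the hit cutoff derived from the earlier primary screen, cut at about 11% in these data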;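 note: 0% = DMSO low control and 100% = 2 mM sodium butyrate high control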
# LXRb DAF12 ctr: LXR-beta agonism as DAF-12 counter-screen. shares compounds with hgDAF-12 ag. HEK293 Gal4-LXR luciferase reporter, 24 h. activation, % at 6.8 µM. 3,300 tested, under 10 active. AID 743051;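 active = mean activation of the triplicate above a set limit carried over from the primary screen, none filed active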
# The depositor's hits bear a star; / = no result given.
SMILES,hgDAF-12 ag,hcDAF12 agonist,ssDAF12 agonist,DAX1 inh-1,DAX1 inh-2,LXR ag,hcDAF12 conf,hgDAF12 ag,LXRb DAF12 ctr
CCOC(=O)OCC(=O)C1(O)CCC2C3CCC4=CC(=O)CCC4(C)C3C(O)CC21C (centres undefined),-5.7,-0.6,-0.7,-0.1,1.1,/,/,/,/
O=C(Nc1ccc2c(c1)OCO2)c1ccc(Br)s1,25.4*,13.1*,1.6*,2.1,4.3*,1.9,15.5*,21.5*,0.9
CCN(CC)c1ccc(/C=C/C(=O)C2C(=O)C=C(C)OC2=O)cc1 (centres undefined),18.8*,7.7*,0.3,0.3,2.5,0.4,4.2,7.9,0.3
Cc1nc2ccccn2c1C(O)(c1ccccc1)c1ccccc1,-1.0,-2.6,-1.4,/,/,/,/,/,/
COc1cccc(N/C=C/C(=O)c2ccc(C)cc2)c1,14.5*,8.1*,1.4*,2.7,3.4,2.0,11.3*,23.8*,1.2
O=C(Nc1nccs1)c1sc2ccccc2c1Cl,17.5*,15.1*,3.0*,-0.8,3.2,1.6,16.3*,16.7*,1.0
O=C(Nc1ccc2ccccc2c1)c1onc2c1CCCC2,13.9*,11.6*,1.4*,1.4,3.3,1.8,6.4*,21.2*,1.1
CCCn1c(/C=N/Nc2nc3ccccc3[nH]2)nc2ccccc21,5.8,1.1,0.5,-1.8,0.8,/,/,/,/
O=C(N/N=C/c1cc(Br)cs1)c1ccc2c(c1)OCCO2,14.8*,6.6*,-1.0,/,-0.2,1.2,2.5,23.6*,0.5
O=[N+]([O-])c1ccccc1-c1cc(-c2ccccc2O)n[nH]1,16.0*,7.9*,0.8,0.9,2.2,0.7,3.9,12.9*,0.4
O=C(Nc1nccs1)c1ccc2ccccc2n1,18.1*,18.3*,3.6*,1.4,1.6,1.6,15.8*,22.7*,1.0
CCN(CC)C(=O)Cn1cc([N+](=O)[O-])cc1[N+](=O)[O-],-1.6,-0.1,-0.3,1.2,-0.9,/,/,/,/
CCN(C(=O)COC(=O)C1CCN(S(=O)(=O)c2c(Cl)cccc2Cl)CC1)C1CCCCC1,-1.1,-1.6,-1.2,3.2,-1.9,/,/,/,/
C=C(C)CNC(=O)CCc1nnc(C2(c3ccc(Cl)cc3)CCC2)o1,7.7,-0.6,0.6,0.0,0.7,/,/,/,/
CCCCCCCCN1C(=O)[C@@H](CC(=O)N2CCOCC2)C[C@@]2(C(=O)OC)C1=C[C@H](COCc1ccccc1)O[C@@H]2C,3.5,-1.1,-1.7,/,-0.9,/,/,/,/
CC(=O)c1cnc2cc(-c3ccc(Cl)cc3)nn2c1C,5.5,1.3,-0.7,0.9,0.5,/,/,/,/
CC(C)COc1ccc(-c2cc(C(=O)NN)[nH]n2)cc1,20.2*,12.9*,2.2*,0.0,4.0*,0.1,3.1,5.5,0.2
CN(C)c1ccc(C2NC(=O)c3ccccc3N2)cc1 (centres undefined),14.4*,8.1*,0.7,1.9,2.0,1.6,8.3*,20.4*,1.1
COc1ccc(N(C)C(=O)c2sc(Cl)nc2C)cc1,0.4,-1.2,-1.3,-0.3,-0.3,/,/,/,/
Cc1ccc(-c2cc(-c3cccc(F)c3)n[nH]2)c(O)c1,13.5*,12.7*,2.5*,5.0*,4.2*,1.2,7.6*,16.9*,0.9
O=C(Nc1ccccn1)c1ccc2ccccc2n1,16.7*,19.1*,3.7*,1.2,3.6,2.2,21.8*,18.4*,0.9
COc1cccc(C(=O)Nc2nnc(SCC(=O)NC3CC3)s2)c1,0.1,0.9,-1.0,0.3,0.3,/,/,/,/
CCOC(=O)c1c(C)nc2c3ccccc3ccn12,19.1*,9.7*,2.7*,1.5,3.7*,1.3,11.6*,17.1*,1.0
CNC(=O)c1c(NC(=O)C2=COCCO2)sc2c1CCC(C)C2 (centres undefined),1.6,-1.7,-1.2,-0.1,-1.9,/,/,/,/
CC(=O)c1cc2c(C)c(C(=O)c3ccccc3)oc2cc1O,26.4*,7.5*,1.7*,1.4,4.0*,1.8,5.8*,21.1*,1.1
SMILES,hgDAF-12 ag,hcDAF12 agonist,ssDAF12 agonist,DAX1 inh-1,DAX1 inh-2,LXR ag,hcDAF12 conf,hgDAF12 ag,LXRb DAF12 ctr
Cc1noc(C)c1NC(=O)Nc1ccc2c(c1)C(=O)N([C@@H](C)CO)C[C@@H](C)[C@H](CN(C)S(=O)(=O)c1ccc(F)cc1)OCCCC[C@H](C)O2,1.5,1.3,-1.2,/,/,/,/,/,/
COCCN1Cc2cc(C(=O)OC)c3c(c2C1=O)c1cc(OC)ccc1n3C(=O)c1ccccc1,-3.6,-1.6,-0.8,/,-3.6,/,/,/,/
S=C(Nc1ccc(Cl)cc1)c1nc2ccccc2[nH]1,18.4*,7.3*,-0.2,1.6,3.5,1.3,6.5*,16.3*,0.8
O=C(CNC(=O)c1ccccc1F)NNC(=O)c1ccccc1O,1.2,-0.8,-0.7,-1.5,0.5,/,/,/,/
CSC(=S)N/N=C(\C)c1ccccc1,1.4,0.4,-0.3,-1.4,0.0,/,/,/,/
COc1cccc(C(=O)Nc2ccc3ccccc3c2)c1,17.1*,7.5*,0.5,-1.5,1.5,1.9,9.9*,24.3*,1.5
O=C(NCCc1c[nH]c2ccccc12)OCc1cn(Cc2ccc(F)cc2F)nn1,-0.3,-3.4,-1.7,/,-0.5,/,/,/,/
O=C(CNC(=O)c1cccc(F)c1)N/N=C/c1cccnc1,-2.1,-0.1,-0.3,0.2,0.5,/,/,/,/
O=C(CS(=O)(=O)c1ccccc1)N1CCc2ccccc21,21.2*,12.7*,1.9*,2.0,2.6,0.7,9.1*,16.6*,0.6
O=C(CSc1nc2ccccc2c(=O)n1CC1CCCO1)NCc1ccc2c(c1)OCO2 (centres undefined),-3.3,0.1,-2.0,-1.0,-0.6,/,/,/,/
Cc1ccc(OCC(=O)N/N=C\c2ccc(O)c([N+](=O)[O-])c2)c([N+](=O)[O-])c1,-1.2,-0.4,-1.0,0.8,-0.6,/,/,/,/
Cc1cc(N/C=C/C(=O)c2ccccc2)ccc1Br,14.1*,9.8*,2.8*,1.2,2.6,2.1,18.5*,23.6*,1.1
COC(=O)[C@]12C[C@H](CC(=O)N3CCSCC3)C(=O)N(CCC3=CCCCC3)C1=C[C@H](C(C)C)O[C@@H]2C1CC1,1.9,2.1,-0.8,/,-0.7,/,/,/,/
Cc1c(CCC(=O)NCC(=O)O)c(=O)oc2cc3occ(-c4ccccc4)c3cc12,-2.5,-2.1,-0.6,-1.8,0.7,/,/,/,/
NC(=O)c1ccccc1NC(=O)c1ccc2ccccc2c1,22.6*,11.3*,3.1*,0.0,2.7,1.9,9.2*,22.5*,1.0
CCCCCCn1cc(CN(C)C2CN(Cc3cn(CCCCCC)nn3)S(=O)(=O)C2)nn1 (centres undefined),-0.5,0.9,-1.6,/,0.4,/,/,/,/
